Data: PubChem BioAssay (NCATS)
Inconclusive results are not listed. A number with no mark means an inactive call. The source made the active and inactive calls. Unless noted, calls follow the shape of the dose curve; as a rule, active = well fitted curve in the direction sought with a large enough effect in the repeat runs; inconclusive = weak or mixed curves; inactive = no such curve, though single readings can be large; an effect the other way counts as inactive or inconclusive.

How the values were obtained:
[1] = biological target: Cytochrome P450 2D6 (Homo sapiens) (UniProt P10635); assay: Cytochrome P450 family 2 subfamily D member 6 (CYP2D6) small molecule antagonists: luciferase biochemical (cell-free) qHTS assay (AID 1645840); also: potency is read from the fitted curve at half-maximal effect; nearly all actives have a fitted effect of over 55% in size
In short: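 P450-Glo luminescent screen: recombinant CYP2D6 enzyme–proluciferin substrate mix preincubated with compound 10 min at room temperature, then NADPH regeneration added for 1 h at room temperature. Detection reagent added for 20 min; luciferin light read as relative luminescence units.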

[2] = biological target: Cytochrome P450 2C9 (Homo sapiens) (UniProt P11712); assay: Cytochrome P450 family 2 subfamily C member 9 (CYP2C9) small molecule antagonists: luciferase biochemical (cell-free) qHTS assay (AID 1645842); also: potency is read from the fitted curve at half-maximal effect; nearly all actives have a fitted effect of over 55% in size
In short: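 Luminescence, after 20 min with luciferin detection reagent, reflected CYP2C9 turnover during a 1 h NADPH-driven reaction at 37C. Enzyme-substrate mix contained 0.4% bovine serum albumin and was preincubated with compound 10 min at room temperature.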

[3] = biological target: Rap guanine nucleotide exchange factor 3 (Homo sapiens) (UniProt O95398); assay: Confirmatory qHTS for antagonist of cAMP-regulated guanine nucleotide exchange factor 3 (EPAC1) (AID 1645880; active = well fitted curve in the direction sought with a large enough effect; an effect the other way counts as inactive or inconclusive; also: nearly all actives have a fitted effect of over 55% in size)
In short: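 Nucleotide exchange uses 100 nM EPAC1, 250 nM RAP1B-BODIPY-GDP and 50 uM GDP, with compounds in a concentration-titration series. After 5 min at room temperature, fluorescence (480 nm ex/540 nm em) is read every 5 min for 30 min. Data are normalized to control ATA and DMSO.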

[4] = biological target: Rap guanine nucleotide exchange factor 3 (Homo sapiens) (UniProt O95398); assay: Confirmatory qHTS for agonist of cAMP-regulated guanine nucleotide exchange factor 3 (EPAC1) (AID 1645881; active = well fitted curve in the direction sought with a large enough effect; an effect the other way counts as inactive or inconclusive;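 also: EPAC1 catalysed release of BODIPY-GDP from Rap1B seen as fluorescence loss; nearly all actives have a fitted effect of over 75% in size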)
[5] = biological target: Rap guanine nucleotide exchange factor 4 (Homo sapiens) (UniProt Q8WZA2); assay: Confirmatory qHTS for antagonist of cAMP-regulated guanine nucleotide exchange factor 4 (EPAC2) (AID 1645885; active = well fitted curve in the direction sought with a large enough effect; an effect the other way counts as inactive or inconclusive; also: nearly all actives have a fitted effect of over 25% in size)
[6] = biological target: Rap guanine nucleotide exchange factor 3 (Homo sapiens) (UniProt O95398); assay: Counterscreen qHTS for antagonist of cAMP-regulated guanine nucleotide exchange factor 3 (EPAC1) (AID 1645888; active = well fitted curve in the direction sought with a large enough effect; an effect the other way counts as inactive or inconclusive;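 also: fluorescence loss as bound BODIPY-GDP is released from Rap1B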)
In short: (§1)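 Measured: fluorescence of BODIPY-GDP bound to Rap1B, which falls as exchange proceeds. Conditions include 50 uM competing GDP, 5 and 30 min reads, and a later cAMP challenge for antagonist detection.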

[7] = biological target: Rap guanine nucleotide exchange factor 3 (Homo sapiens) (UniProt O95398); assay: Counterscreen qHTS for agonist of cAMP-regulated guanine nucleotide exchange factor 3 (EPAC1) (AID 1645889; active = well fitted curve in the direction sought with a large enough effect; an effect the other way counts as inactive or inconclusive; also: nearly all actives have a fitted effect of over 40% in size)
In short: as §1

Sequence of Cytochrome P450 2C9 (Homo sapiens) (P11712 whole entry, looked up): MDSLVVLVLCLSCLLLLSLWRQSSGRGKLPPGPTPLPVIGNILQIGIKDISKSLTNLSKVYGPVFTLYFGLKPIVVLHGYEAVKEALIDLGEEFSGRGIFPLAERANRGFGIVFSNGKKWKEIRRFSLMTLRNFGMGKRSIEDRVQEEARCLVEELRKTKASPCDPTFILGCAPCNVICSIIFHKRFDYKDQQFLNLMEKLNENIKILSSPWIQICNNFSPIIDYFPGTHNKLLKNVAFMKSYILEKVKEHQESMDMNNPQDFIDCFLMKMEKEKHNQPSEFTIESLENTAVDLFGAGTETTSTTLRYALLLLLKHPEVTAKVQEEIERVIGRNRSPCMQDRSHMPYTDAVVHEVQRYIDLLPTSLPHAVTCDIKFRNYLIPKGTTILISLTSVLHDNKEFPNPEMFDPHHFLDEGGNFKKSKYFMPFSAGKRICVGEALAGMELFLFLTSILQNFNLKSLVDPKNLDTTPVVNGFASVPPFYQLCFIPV
Sequence of Rap guanine nucleotide exchange factor 3 (Homo sapiens) (O95398 whole entry, looked up): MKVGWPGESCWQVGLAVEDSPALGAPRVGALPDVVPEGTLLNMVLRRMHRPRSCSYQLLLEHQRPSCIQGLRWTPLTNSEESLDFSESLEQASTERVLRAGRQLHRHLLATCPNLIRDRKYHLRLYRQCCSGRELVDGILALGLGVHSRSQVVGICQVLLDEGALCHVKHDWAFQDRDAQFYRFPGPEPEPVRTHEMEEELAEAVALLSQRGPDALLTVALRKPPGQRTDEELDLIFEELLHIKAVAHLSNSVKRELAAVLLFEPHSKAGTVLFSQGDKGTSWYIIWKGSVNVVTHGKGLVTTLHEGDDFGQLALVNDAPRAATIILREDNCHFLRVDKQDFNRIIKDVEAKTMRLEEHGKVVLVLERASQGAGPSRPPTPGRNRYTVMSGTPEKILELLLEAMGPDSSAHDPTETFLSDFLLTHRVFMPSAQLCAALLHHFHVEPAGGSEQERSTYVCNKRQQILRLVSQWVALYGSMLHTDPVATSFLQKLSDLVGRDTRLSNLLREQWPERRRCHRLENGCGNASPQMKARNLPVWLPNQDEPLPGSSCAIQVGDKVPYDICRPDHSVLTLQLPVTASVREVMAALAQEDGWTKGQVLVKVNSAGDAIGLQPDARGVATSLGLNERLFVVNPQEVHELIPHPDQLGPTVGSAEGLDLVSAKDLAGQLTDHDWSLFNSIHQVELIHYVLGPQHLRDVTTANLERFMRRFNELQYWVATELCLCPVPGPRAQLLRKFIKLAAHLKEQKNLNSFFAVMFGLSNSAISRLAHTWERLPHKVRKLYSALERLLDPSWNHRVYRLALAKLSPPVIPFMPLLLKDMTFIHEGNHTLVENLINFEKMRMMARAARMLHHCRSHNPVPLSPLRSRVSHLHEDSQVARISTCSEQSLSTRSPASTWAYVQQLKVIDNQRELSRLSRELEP
Sequence of Cytochrome P450 2D6 (Homo sapiens) (P10635 whole entry, looked up): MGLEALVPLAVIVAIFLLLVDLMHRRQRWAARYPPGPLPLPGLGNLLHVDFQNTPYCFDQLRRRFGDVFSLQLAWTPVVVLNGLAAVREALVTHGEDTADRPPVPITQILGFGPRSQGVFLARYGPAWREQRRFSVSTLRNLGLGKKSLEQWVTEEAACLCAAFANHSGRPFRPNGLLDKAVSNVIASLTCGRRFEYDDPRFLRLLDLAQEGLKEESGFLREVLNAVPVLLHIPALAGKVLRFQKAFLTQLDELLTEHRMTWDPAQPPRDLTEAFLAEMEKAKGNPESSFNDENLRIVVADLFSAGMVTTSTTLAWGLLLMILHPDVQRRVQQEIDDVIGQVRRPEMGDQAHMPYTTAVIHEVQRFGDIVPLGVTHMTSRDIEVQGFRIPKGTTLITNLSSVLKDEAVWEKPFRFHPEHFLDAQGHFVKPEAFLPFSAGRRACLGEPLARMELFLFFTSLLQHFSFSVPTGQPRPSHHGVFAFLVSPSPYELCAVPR
Sequence of Rap guanine nucleotide exchange factor 4 (Homo sapiens) (Q8WZA2 whole entry, looked up): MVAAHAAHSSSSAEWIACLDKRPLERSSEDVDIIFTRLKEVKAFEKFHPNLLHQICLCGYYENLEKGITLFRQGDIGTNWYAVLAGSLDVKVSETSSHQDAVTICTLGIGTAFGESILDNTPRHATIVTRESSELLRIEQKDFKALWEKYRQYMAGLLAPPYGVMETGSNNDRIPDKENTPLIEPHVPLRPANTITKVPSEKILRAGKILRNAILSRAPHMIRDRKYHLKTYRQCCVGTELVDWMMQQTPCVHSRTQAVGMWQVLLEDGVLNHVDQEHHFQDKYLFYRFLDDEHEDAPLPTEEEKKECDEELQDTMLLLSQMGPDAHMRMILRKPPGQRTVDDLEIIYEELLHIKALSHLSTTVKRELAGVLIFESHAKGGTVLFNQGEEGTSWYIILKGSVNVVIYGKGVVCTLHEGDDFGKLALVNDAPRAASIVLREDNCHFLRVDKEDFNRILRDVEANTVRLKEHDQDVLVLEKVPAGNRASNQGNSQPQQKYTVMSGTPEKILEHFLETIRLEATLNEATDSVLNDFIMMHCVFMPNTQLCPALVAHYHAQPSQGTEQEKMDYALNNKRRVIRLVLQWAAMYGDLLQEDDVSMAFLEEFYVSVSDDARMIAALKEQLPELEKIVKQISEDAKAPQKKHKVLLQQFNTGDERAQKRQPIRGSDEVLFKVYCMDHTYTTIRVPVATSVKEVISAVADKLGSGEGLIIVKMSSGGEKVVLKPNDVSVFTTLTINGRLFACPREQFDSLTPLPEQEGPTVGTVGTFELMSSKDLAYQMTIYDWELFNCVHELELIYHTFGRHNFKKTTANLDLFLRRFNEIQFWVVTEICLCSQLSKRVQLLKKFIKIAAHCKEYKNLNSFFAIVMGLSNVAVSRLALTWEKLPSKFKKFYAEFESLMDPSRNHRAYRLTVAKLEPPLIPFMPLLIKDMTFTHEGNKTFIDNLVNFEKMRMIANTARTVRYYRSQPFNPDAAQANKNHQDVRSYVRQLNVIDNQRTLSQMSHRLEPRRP

CC(=O)c1ccc(NC(=O)C2CCN(c3nnc(C)c4c(C)n(-c5ccccc5)nc34)CC2)cc1
Potency [1]: 12 µM (active) | Potency [2]: 7.56 µM (active)

Cc1ccc(Cn2c(Cc3ccccc3)nc3ccccc32)cc1
Potency [1]: 10.7 µM (active) | Potency [2]: 13.5 µM (active) | Potency [3]: inactive | Potency [4]: inactive | Potency [5]: inactive | Potency [6]: inactive | Potency [7]: inactive

Cc1cccc2nc(-c3ccccn3)c(Nc3ccc(F)cc3)n12
Potency [1]: 10.7 µM (active) | Potency [2]: 1.2 µM (active)

O=C(NCc1ccco1)c1ccc2c(c1)N(Cc1cccc(Cl)c1)C(=O)c1ccccc1S2=O (stereo not drawn)
Potency [1]: 1.2 µM (active) | Potency [2]: 1.34 µM (active)
